KB-3-1 tox = KB-3-1 parental cell cytotoxicity; KB-3-1 viability, CellTiter-Glo ATP luminescence, 72 h; Potency, µM (doses to about 46.1 µM), actives largely listed as cytotoxic; actives 1.4% (n = 400,000); also: nearly all actives have a fitted effect of over 60% in size
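Viability of parental KB-3-1 cells, measured by CellTiter-Glo luminescence, followed a 72 h incubation at 37 °C with pinned compounds in phenol-red-free DMEM containing 10% FBS.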
HT1080 IDH1KD tx = HT-1080 IDH1 knockdown cell toxicity (counter line); HT-1080 IDH1 knockdown viability, ATP luminescence, 48 h; Potency, µM (series often up to 46.1 µM), without a hit: at the top dose activity, negative = toxicity, usual class: cytotoxic; actives 2% (n = 360,000);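 also: 0% = DMSO wells and -100% = cell-free medium wells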
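Knockdown cells (IDH1KD HT-1080) received compounds 2 h after plating at 750 cells/well and were kept 48 h at 37 °C in 5% FBS RPMI. A CellTiter-Glo luminescence read gave % activity for curve fitting.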
DT40 TDP1 no CPT = qHTS for Inhibitors of human tyrosyl-DNA phosphodiesterase 1 (TDP1): qHTS in cells in absence of CPT; Potency, µM (doses to about 46.2 µM), without a hit: at the top dose activity change, negative = growth inhibition, hits mostly inhibitors; DT40 Tdp1-/- hTDP1 cells, no CPT, ATP luminescence, 48 h; actives 15% (n = 420,000); also: nearly all actives have a fitted effect of over 55% in size
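Growth of hTDP1-complemented DT40 Tdp1-knockout cells is measured by ATP luminescence after at least 48 hr compound exposure at 37 °C, with DMSO substituting for the 20 nM CPT used in the parallel screen.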
KB-V1 cytotox = kills drug-selected multidrug resistant KB-V1 cells; Potency, µM (doses to about 46.1 µM), hits mostly cytotoxic; actives 3.4% (n = 400,000); KB-V1 MDR cells viability, CellTiter-Glo, 72 h; AID 1347076; also: nearly all actives have a fitted effect of over 60% in size
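Cytotoxicity toward P-gp-expressing KB-V1 cells was determined as loss of CellTiter-Glo luminescence after 72 h at 37 degrees C. Compounds were tested in quantitative HTS format across a concentration range, with curves fitted to normalized data.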
HT1080NT lethal = kills 2HG-producing HT-1080-NT fibrosarcoma cells; Potency, µM (doses to about 46.1 µM), for inactives: at the top dose activity, negative = less viability, actives largely listed as cytotoxic; actives 1.6% (n = 360,000); HT-1080-NT fibrosarcoma viability, CellTiter-Glo ATP luminescence, 48 h; AID 686970;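 also: NT is the 2HG producing partner of a matched IDH1 knockdown line; 0% = DMSO-treated cells and -100% = media-only wells without cells; nearly all actives have a fitted effect of over 55% in size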
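750 cells/well, RPMI + 5% FBS; 2 h settle, compound pin-transfer, 48 h at 37 degrees C. CellTiter-Glo 10 min RT, luminescence. Normalized to DMSO and media-only wells.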
TDP1 cell CPT = DT40-hTDP1 cell growth loss with CPT; actives 12% (n = 420,000); Potency, µM (titrated, usually from 46.2 µM), inactives show at the highest dose activity change, negative = growth inhibition, usual class: inhibitors; AID 686979; chicken DT40 Tdp1-/-;hTDP1 cells + 20 nM CPT, ATP luminescence, 48 h; also: nearly all actives have a fitted effect of over 55% in size
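Cell growth measured by CellTiter-Glo luminescence after a minimum 48 h, 37 C compound exposure with 20 nM CPT in Tdp1-knockout DT40 cells stably expressing hTDP1, seeded 400/well; qHTS titration format.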
Numbers without * were called inactive; ! = not active in a repeat. A selection: hits, their analogues and other compounds. The true share with any hit is near 19%. Calls follow the shape of the dose curve; as a rule, active = well fitted curve in the direction sought with a large enough effect; inconclusive = small, poorly fitted or top-dose-only effect, or another doubt; inactive = no such curve, though single readings can be large; an effect the other way counts as inactive or inconclusive. Unless noted, % is scaled to controls: 0 for no effect and ±100 for the full control effect; potency is read from the fitted curve at half-maximal effect.

How did NC(COCc1ccccc1)c1csc(Nc2nccc(C(F)(F)F)n2)n1 (centres undefined) do in these assays?
KB-3-1 tox: inactive; HT1080 IDH1KD tx: -4%; DT40 TDP1 no CPT: inconclusive; KB-V1 cytotox: inconclusive; HT1080NT lethal: -7%; TDP1 cell CPT: inconclusive

How did COc1ccc(N(C)S(=O)(=O)c2ccc3c(c2)CCN3C(=O)C2CC2)c(OC)c1 do in these assays?
KB-3-1 tox: inconclusive; HT1080 IDH1KD tx: -9%; DT40 TDP1 no CPT: 18µM*; KB-V1 cytotox: inconclusive; HT1080NT lethal: -9%; TDP1 cell CPT: 16µM*

Results for O=C(NCc1cccs1)c1ccc2c(c1)N(Cc1cccc(F)c1)C(=O)c1ccccc1S2 ?
KB-3-1 tox: inactive; DT40 TDP1 no CPT: -27%; KB-V1 cytotox: inactive; TDP1 cell CPT: -18%

Results for O=C(NCc1ccccc1)C(C1CC1)n1c(=O)c(-c2ccco2)nc2ccccc21 (centres undefined) ?
KB-3-1 tox: inactive; HT1080 IDH1KD tx: 1%; DT40 TDP1 no CPT: 16µM*; KB-V1 cytotox: inconclusive; HT1080NT lethal: -18%; TDP1 cell CPT: 13µM*

Results for O=C(Nc1cccc(-c2csc(-c3ccccc3)n2)c1)c1cccs1 ?
KB-3-1 tox: inactive; HT1080 IDH1KD tx: -24%; DT40 TDP1 no CPT: 16µM*; KB-V1 cytotox: 15µM*; HT1080NT lethal: inconclusive; TDP1 cell CPT: 18µM*

What do the screens show for `O=C1CCN(S(=O)(=O)c2ccccc2)CCN1CCOCc1ccc(C(F)(F)F)cc1`?
KB-3-1 tox: inactive; HT1080 IDH1KD tx: -2%; DT40 TDP1 no CPT: 13µM*; KB-V1 cytotox: inconclusive; HT1080NT lethal: -1%; TDP1 cell CPT: inconclusive

How did CSc1c(SCc2ccccc2)cnn(-c2ccccc2)c1=O do in these assays?
KB-3-1 tox: inactive; HT1080 IDH1KD tx: -6%; DT40 TDP1 no CPT: inconclusive; KB-V1 cytotox: inconclusive; HT1080NT lethal: -2%; TDP1 cell CPT: inconclusive

Results for COc1cccc(C(=O)Nc2ccccc2-c2nnc(-c3cccc(OC)c3)o2)c1 ?
KB-3-1 tox: inactive; DT40 TDP1 no CPT: 12µM*; KB-V1 cytotox: inactive; TDP1 cell CPT: 9.2µM*

What do the screens show for `COc1ccccc1CNc1nc(Nc2cccc(-c3cnco3)c2)c2sccc2n1`?
KB-3-1 tox: inconclusive; DT40 TDP1 no CPT: 21µM*; KB-V1 cytotox: inactive; TDP1 cell CPT: 18µM*

Results for O=C(C[n+]1cccc(Br)c1)c1ccc(Br)cc1 ?
KB-3-1 tox: inactive; DT40 TDP1 no CPT: -4%; KB-V1 cytotox: inactive; TDP1 cell CPT: -9%

How did O=C(NC1CCCC1)C(c1ccccn1)N(C(=O)c1csnn1)C1CCCCC1 (centres undefined) do in these assays?
KB-3-1 tox: inactive; HT1080 IDH1KD tx: 12%; DT40 TDP1 no CPT: inconclusive; KB-V1 cytotox: inactive; HT1080NT lethal: 11%; TDP1 cell CPT: 21µM*

How did CCC(C(=O)NCc1ccc(F)cc1)N(Cc1cccs1)C(=O)c1snc(C(N)=O)c1N (centres undefined) do in these assays?
KB-3-1 tox: inactive; HT1080 IDH1KD tx: -2%; DT40 TDP1 no CPT: -22%; KB-V1 cytotox: inactive; HT1080NT lethal: -18%; TDP1 cell CPT: 4%

Results for CCn1cc(/C=C(\NC(=O)c2ccccc2)C(=O)NCCCn2ccnc2)c2ccccc21 ?
KB-3-1 tox: inactive; HT1080 IDH1KD tx: 5%; DT40 TDP1 no CPT: -18%; KB-V1 cytotox: inactive; HT1080NT lethal: 10%; TDP1 cell CPT: -18%

What do the screens show for `CCOc1ccc(-c2cc(C(=O)N3CCN(c4ccccn4)CC3)c3ccccc3n2)cc1`?
KB-3-1 tox: 4.1µM*!; HT1080 IDH1KD tx: inconclusive; DT40 TDP1 no CPT: 9.2µM*; KB-V1 cytotox: inconclusive; HT1080NT lethal: inconclusive; TDP1 cell CPT: 5.8µM*

Results for COc1ccc(-c2cc(C(F)(F)F)nc(SCCC(=O)Nc3ccc(F)cc3F)n2)cc1 ?
KB-3-1 tox: inactive; DT40 TDP1 no CPT: inconclusive; KB-V1 cytotox: inconclusive; TDP1 cell CPT: inconclusive

High-throughput results (PubChem BioAssay)
